According to PubChem BioAssay (NCI):
Compounds without any hit were thinned out: in the full panel of roughly 83,000, 20% have a hit.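 The endpoint reported here, percent growth, reads 100 for growth as untreated, 0 for no net growth and -100 for all cells dead.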 Unmarked numbers belong to inactive results. Activity calls are given as the source filed them. How the source made its calls: active means growth percent below 10; inactive means the rest.

How the values were obtained:
Test in all cases: NCI-60 one-dose screen, 48 h (100 = growth as untreated, 0 = no growth, -100 = all killed)
HCT-15 colon = conditions: 10 µM unless noted
HT29 colon = conditions: 10 µM unless noted
SNB-75 CNS = conditions: 10 µM unless noted
SNB-19 CNS = conditions: 10 µM unless noted
U251 CNS = conditions: 10 µM unless noted
SK-MEL-5 melanoma = conditions: 10 µM unless noted
UACC-62 melanoma = conditions: 10 µM unless noted
LOX IMVI melanoma = conditions: 10 µM
SK-MEL-28 melanoma = conditions: 10 µM unless noted
PC-3 prostate = conditions: 10 µM unless noted

Row | SMILES | growth (HCT-15 colon) | growth (HT29 colon) | growth (SNB-75 CNS) | growth (SNB-19 CNS) | growth (U251 CNS) | growth (SK-MEL-5 melanoma) | growth (UACC-62 melanoma) | growth (LOX IMVI melanoma) | growth (SK-MEL-28 melanoma) | growth (PC-3 prostate)
1 | CCCCCCCCCCC(=O)CCCCCCCCCC | 99.7% | 104% | 95.9% | 109% | 101% | 102% | 105% | 94.6% | 106% | –
2 | O=C(Oc1ccccc1Cl)c1ccc(Cl)cc1Cl | 103% | 105% | 91.8% | 99.6% | 89.5% | – | – | 104% | – | 93.6%
3 | NNC(=O)c1ccccc1N | 110% | 106% | 87.9% | 114% | 106% | – | – | 105% | 117% | 101%
4 | O=C(O)c1ccccc1Cc1ccc2c(c1)CCCC2 | 104% | 107% | 87.2% | 102% | 111% | – | 96.4% | 109% | 108% | 103%
5 | CCOc1ccc2c(c1)c(C)cc(C)[n+]2CC | 112% | 81.8% | 71.2% | 64.8% | 45.7% | 78.3% | 92.8% | 73.8% | – | –
6 | C/C=C/C1OCC(CC)C(CCC)O1 (configuration not stated) | 111% | 105% | 90.2% | 99.7% | 104% | – | 101% | 113% | 112% | 98.9%
7 | CC(=O)N(CCCCCCN(C(C)=O)C(C)=O)C(C)=O | 107% [100 µM] | 114% [100 µM] | 87.9% [100 µM] | 99.2% [100 µM] | 107% [100 µM] | – | 97% [100 µM] | – | 105% [100 µM] | 104% [100 µM]
8 | O=C(OCc1ccccc1)n1nnc2ccccc21 | 104% | 106% | 90.2% | 112% | 99.2% | – | 94.4% | 99.6% | 101% | 104%
9 | NNC(=O)CCCCl | 104% | 112% | 95% | 121% | 98.3% | 102% | 103% | 91.3% | 110% | –
10 | OCC1CCC(O)C(CO)N1 (configuration not stated) | 94.1% | 108% | 70.2% | 105% | 100% | – | 105% | 100% | 96.3% | 95%
11 | Nc1ccc(F)cc1F | 108% | 106% | 97.1% | 109% | 106% | – | 100% | 102% | 92.7% | 89.1%
12 | CC(O)C(F)(F)C(F)(F)C(F)(F)F (configuration not stated) | 88.2% | 99.9% | 103% | 112% | 103% | – | 115% | 107% | 108% | 110%
13 | Nc1cc2c(cc1Cl)C(=O)c1ccccc1C2=O | 70.6% | 83.8% | 30.9% | 36.2% | -34.1% (active) | – | 73.2% | – | 101% | 72.5%
14 | COC1OC(COC(C)=O)C(OC(C)=O)C(OC(C)=O)C1OC(C)=O (configuration not stated) | 97.2% | 95.5% | 95.7% | 102% | 102% | – | 86.5% | 98.5% | 94.2% | 87.2%
15 | CCOS(=O)(=O)c1ccc([N+](=O)[O-])cc1 | 110% | 94% | 87% | 101% | 99.2% | 102% | 101% | 97.7% | 107% | –
16 | CC12CCC3c4ccc(O)cc4CCC3C1CCC2=O (configuration not stated) | 101% | 96.4% | 93.4% | 98.2% | 101% | – | 94.6% | 103% | 106% | 85.3%
17 | c1ccc2c(NCCCN3CCN(CCCNc4c5ccccc5nc5ccccc45)CC3)c3ccccc3nc2c1 | 2.79% [100 µM] (active) | -37.3% [100 µM] (active) | -91% [100 µM] (active) | -21.1% [100 µM] (active) | -19.4% [100 µM] (active) | – | -88.5% [100 µM] (active) | – | -72.3% [100 µM] (active) | -33.1% [100 µM] (active)
18 | C=CCc1cc(OC)c(OC)c(OC)c1 | 99.1% | 98% | 101% | 103% | 102% | – | 97.4% | 102% | 115% | 100%
19 | Nc1cc(F)ccc1[N+](=O)[O-] | 102% | 109% | 85.9% | 102% | 106% | – | 101% | 100% | 104% | 87.5%
20 | NC(=S)N/N=C/c1ccc(OC(=O)COc2ccc(Cl)cc2)cn1 | 70.6% | 79.3% | 44.9% | 72.9% | 32.6% | 30.7% | 8.53% (active) | 23.8% | 76.5% | –
21 | Cc1c(Cl)cccc1N=C=S | 107% | 104% | 70.6% | 93.5% | 106% | – | 97.4% | 103% | 132% | 89.6%
22 | C/C(Cc1ccccc1)=N\O | 96.9% | 101% | 115% | 108% | 104% | – | 106% | 119% | 111% | 88.4%
23 | CCOC(=O)/C(C)=C\c1ccc(OC)c(OC)c1 | 101% | 106% | 92.9% | 107% | 94% | – | 101% | 98% | 108% | 97.5%
24 | CC(C)Sc1ncnc2nc[nH]c12 | 103% | 113% | 115% | 99.5% | 107% | 104% | 93.3% | 100% | 82.8% | –
25 | CCOc1ccc(C(=O)NCC(C)C)cc1 | 103% | 106% | 81.8% | 99.3% | 101% | 101% | 101% | 97.2% | – | –
26 | CCN(C(=O)Nc1ccccc1Cl)c1ccccc1 | 94.1% | 101% | 117% | 103% | 96.8% | – | 104% | 96.5% | 113% | 94.6%
27 | CN(C)CCOC(=O)Nc1ccc(Cc2ccc(NC(=O)OCCN(C)C)cc2)cc1 | 63.1% [100 µM] | 14.5% [100 µM] | 89% [100 µM] | 99.6% [100 µM] | 69.4% [100 µM] | – | 1.99% [100 µM] (active) | – | 18.7% [100 µM] | 60.5% [100 µM]
28 | CCN(CC)CCOC(=O)Nc1c(C(C)C)cccc1C(C)C | 106% | 92.8% | 110% | 99.6% | 107% | – | 93.3% | – | 111% | 95.5%
